The source of these data is PubChem BioAssay AID602281 (The Scripps Research Institute Molecular Screening Center, 2012).

Out of some 360,000 compounds screened, about 2,900 (0.81%) were called active. The full list was thinned out, with actives kept by preference. Values without a mark were called inactive.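 The calls were made as follows: active = inhibition above the mean inhibition across every tested compound plus 3 SD (cut at about 22% in these data); inactive = the rest.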

Perilipin-5 (Homo sapiens) + 1-acylglycerol-3-phosphate O-acyltransferase ABHD5 (Homo sapiens), sequence (Q00G26 whole entry, looked up): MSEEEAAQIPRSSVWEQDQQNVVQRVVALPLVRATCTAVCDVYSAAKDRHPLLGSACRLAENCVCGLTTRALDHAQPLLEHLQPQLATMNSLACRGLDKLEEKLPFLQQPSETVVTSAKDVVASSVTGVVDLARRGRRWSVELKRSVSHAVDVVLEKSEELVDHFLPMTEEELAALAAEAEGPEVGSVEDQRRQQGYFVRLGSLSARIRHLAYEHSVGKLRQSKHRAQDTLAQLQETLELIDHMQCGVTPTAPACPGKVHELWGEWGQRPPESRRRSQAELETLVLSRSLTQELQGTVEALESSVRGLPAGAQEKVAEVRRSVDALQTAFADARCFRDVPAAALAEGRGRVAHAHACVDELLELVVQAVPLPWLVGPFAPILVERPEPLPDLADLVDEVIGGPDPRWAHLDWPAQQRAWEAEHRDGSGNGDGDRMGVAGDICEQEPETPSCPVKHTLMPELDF
Perilipin-5 (Homo sapiens) + 1-acylglycerol-3-phosphate O-acyltransferase ABHD5 (Homo sapiens), sequence (Q8WTS1 whole entry, looked up): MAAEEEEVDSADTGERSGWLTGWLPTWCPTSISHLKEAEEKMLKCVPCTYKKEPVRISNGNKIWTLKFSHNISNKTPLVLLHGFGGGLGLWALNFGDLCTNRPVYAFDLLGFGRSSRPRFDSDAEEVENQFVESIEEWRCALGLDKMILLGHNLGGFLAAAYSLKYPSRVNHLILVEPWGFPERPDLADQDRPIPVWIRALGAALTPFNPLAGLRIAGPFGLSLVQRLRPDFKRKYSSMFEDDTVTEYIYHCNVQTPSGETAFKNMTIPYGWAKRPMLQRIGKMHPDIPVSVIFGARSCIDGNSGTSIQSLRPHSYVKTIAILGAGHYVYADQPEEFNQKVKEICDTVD

The assay addresses Perilipin-5 (Homo sapiens) + 1-acylglycerol-3-phosphate O-acyltransferase ABHD5 (Homo sapiens) (UniProt Q00G26+Q8WTS1). In words: blockers of ABHD5 binding to perilipin-5 – cell lysate, split luciferase complementation, luminescence, primary screen (AID 602281).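 Also: 0% = DMSO only wells and the 100% control is not disclosed.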 To be noted: Split G. princeps luciferase complementation, 4 h, at 4 µM, stronger effect = higher value.
As for `NC1=NC(=O)S/C1=C\c1ccc(O)cc1`, the inhibition (as a rule, the change of the read-out against control, counted positive when it falls) was 7.71%.

Turning to `COc1ccc(/C(O)=C2/C(=O)C(=O)N(c3nc(C)c(C)s3)C2c2ccco2)cc1` (configuration not stated), the inhibition was 6.99%.

With `Cc1ccc(Cc2c(-c3ccco3)nc3ccc(Cl)cn23)cc1`, the inhibition was 54.8% (active).

On to `C[C@H](CO)N1C[C@H](C)[C@@H](CN(C)Cc2ccc(-c3ccccc3)cc2)Oc2ccc(NC(=O)Cn3cnnn3)cc2C1=O`, for which the inhibition is 1.64%.

With `CCOC(=O)c1cccc(NC(=O)CCc2nnc3ccc(N4CCOCC4)nn23)c1`, the inhibition is -2.37%.

Consider `Cc1cccc(C)c1NC(=O)CN1C(=O)C(C)Oc2ccccc21` (configuration not stated), for which the inhibition is -5.51%.

Turning to `CCc1ccccc1S(=O)(=O)Cc1ccc(C(=O)NCCc2ccccc2)o1`, the inhibition is 0.54%.

For the compound `CSc1nc(N(C)NC(=O)c2cccc(C)c2)c2ccccc2n1`, the inhibition is -6.13%.

With `Cc1cc(N2CCCC2=O)cc(C)c1S(N)(=O)=O`, the inhibition was -1%.

For `C=C1C(=O)[C@]23C[C@H]1CCC2[C@@]1(C)C(C[C@@H]3O)[C@](C)(C(=O)O)CC[C@@H]1O` (some centres not stated), the inhibition was 36.1% (active).

As to `Nc1cccc(OCCCCCOc2cccc(N)c2)c1`, the inhibition is 68.8% (active).

With `CCCCN1C(N)=NC[C@@H]1Cc1ccccc1`, the inhibition was 4.61%.

Consider `CCS(=O)(=O)Nc1ccc(C(=O)NCCSc2ccccc2)cc1`, for which the inhibition was -5.43%.

On to `CC(C)c1ccc2oc(=O)cc(CN3CCN(Cc4ccccc4)CC3)c2c1`, for which the inhibition was -1.39%.

With `NS(=O)(=O)c1ccc(NC(=O)COC(=O)C2(c3ccc(F)cc3)CCCC2)cc1`, the inhibition is -6.25%.

As to `COC(=O)C1=C(C)NC2=C(C(=O)c3ccccc32)C1c1ccc(-c2ccc(C(=O)O)cc2)o1` (configuration not stated), the inhibition is 17.7%.

With `O=C(COc1ccc(S(=O)(=O)N2CCCCC2)cc1)NCc1ccccn1`, the inhibition was -0.42%.

In the case of `CN(C)CCCN(C(=O)c1ccc(S(=O)(=O)N2CCCCCC2)cc1)c1nc2ccc(Br)cc2s1`, the inhibition is 22.3% (active).

As to `Cc1cc2nc(-c3ccco3)c(Cc3cccc(F)c3)n2c(C)c1Br`, the inhibition is 23.1% (active).

As for `Cc1ccc(Cn2c(C)nc3c(c2=O)c2nc4ccccc4nc2n3Cc2ccco2)cc1`, the inhibition was 65.3% (active).

Turning to `Cc1cccc(NC(=O)c2cccc(C(=O)Nc3cccc(C)c3C)n2)c1C`, the inhibition was -2.21%.

`Nn1c(SCC(=O)NC2CCCc3ccccc32)nnc1C1CC1` (configuration not stated): the inhibition was 10.4%.

As for `O=C(CCCOc1ccccc1)NCc1ccco1`, the inhibition was -2.47%.

As to `Cc1cc(C)n(CC(O)COc2ccc(C(C)(C)C)cc2)n1` (configuration not stated), the inhibition was -1.93%.

For the compound `COC(=O)CCCC1=CC2=C(c3ccccc3)C(=O)C(C)(OC(=O)C3CCCC3)C(=O)C2=CN1c1ccc(OC)cc1` (configuration not stated), the inhibition was 3.52%.

With `COC(C/C=C/C(=O)[C@@H](C)OCc1ccccc1)OC`, the inhibition was 24.4% (active).

Turning to `Cc1ccc(C(=O)NC(=S)NCc2cccnc2)cc1`, the inhibition was 2.77%.

Take `CCN(CCCNC(=O)CCn1c(=O)[nH]c2ccsc2c1=O)c1ccccc1`: the inhibition is -1.79%.

For `C/C(=N\NC(=O)c1ccc(C)cc1)C1C(=O)c2ccccc2C1=O`, the inhibition is 5.2%.

Consider `O=C(NCc1ccccc1Cl)c1csc([C@@H]2O[C@H](CO)[C@@H](O)[C@H]2O)n1`, for which the inhibition is -7.69%.

Consider `OCCCC1CCCCN1Cc1nc(Cc2ccccc2Cl)no1` (configuration not stated), for which the inhibition is 0.62%.

For the compound `CC(=O)c1c(C)[nH]c(C(=O)COc2ccc3c(C)cc(=O)oc3c2)c1C`, the inhibition was -4.41%.

For the compound `CN(CC(=O)NCCc1ccc(F)cc1)CC(=O)Nc1ccc(F)c(F)c1F`, the inhibition was 3.93%.

Consider `CCOCCCNC(=O)c1ccc(CS(=O)(=O)c2cccc(C(F)(F)F)c2)o1`, for which the inhibition is 9.27%.

With `Cc1c(CCOC(=O)c2cc([N+](=O)[O-])ccc2Cl)sc[n+]1CCCCS(=O)(=O)[O-]`, the inhibition is 7.78%.

Take `Cc1cccc(C=CC(=O)c2ccc(Cl)cc2)c1`: the inhibition is 34.8% (active).

With `Cc1ccc2cc3cc(C(=O)N4CCCCCC4)oc3nc2c1`, the inhibition was 0.91%.

Take `CCOc1ccc(CCN2C(=O)C(=O)N([C@@H](Cc3ccc(O)cc3)CN3CCC[C@H]3CN3C(=O)C(=O)NC[C@@H]3CC(C)C)C[C@@H]2Cc2ccccc2)cc1`: the inhibition was 3.51%.

As for `Cc1noc(C)c1COc1ccccc1C(=O)N(C)CC(=O)Nc1cccc(F)c1`, the inhibition is 8.24%.

Regarding `CCN(C(=O)CSc1nc(N)cc(=O)[nH]1)C1CCS(=O)(=O)C1` (configuration not stated), the inhibition is -2.61%.

`COc1ccc(C(C(=O)NCc2ccccc2)N(Cc2cccs2)C(=O)c2cnccn2)cc1` (configuration not stated): the inhibition was -0.58%.

As for `COc1ccc(CCNC(=O)c2nnc(CS(=O)(=O)c3ccccc3)o2)cc1OC`, the inhibition is 23.8% (active).

On to `Cc1cc2nc(-c3ccc(F)cc3)c(Cc3ccsc3)n2c(C)c1Br`, for which the inhibition was -2.1%.

As for `CN1CCN(C2Cc3ccc(Cl)cc3Sc3ccc(F)cc32)CC1` (configuration not stated), the inhibition was 10.5%.

`COc1ccc(CNC(=O)c2c[nH]c3c(OC)cc(OC)cc3c2=O)cc1`: the inhibition was -1.89%.

Consider `CC1CSc2nnc(CCc3ccccc3)n21` (configuration not stated), for which the inhibition is 0.6%.

Turning to `COCCN(Cc1ccccc1)C(=O)Cc1ccc(S(=O)(=O)N2CCOCC2)s1`, the inhibition was -7.33%.
